Experimental findings from PubChem BioAssay (NCI) are described below.

This is part of a sample that, as a whole, favours compounds with a hit. Of some 79,000 tested, about 15% had one in any assay. A number with no mark means an inactive call. Activity calls are given as the source filed them. Rule as the data show it: active = growth inhibition above about 70%; inactive = the rest.

A short description of assay [1]: NCI Yeast Anticancer Drug Screen. Data for the rad50 strain (AID 155).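 Also: 0% = growth of vehicle-only cultures of the same strain.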 The settings on record: S. cerevisiae rad50 strain growth inhibition, active compounds read high. In outline:
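Genetically altered yeast (DNA repair pathway); compound treatment; growth inhibition vs vehicle ctrl.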

Assay [2] can be described thus: NCI Yeast Anticancer Drug Screen. Data for the mec2-1 strain (AID 157). The settings on record: S. cerevisiae mec2-1 strain, active compounds read high. In short, it runs like this:
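Readout is yeast growth inhibition, normalised to vehicle-treated controls, in the mec2-1 strain exposed to compound.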

Assay [3] is described as follows: NCI Yeast Anticancer Drug Screen. Data for the sgs1 mgt1 strain (AID 161).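 Also: 0% = growth of cultures given vehicle only.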 The following applies: S. cerevisiae sgs1 mgt1 strain, active compounds read high. In outline: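 This yeast growth screen uses a strain with defined DNA-repair lesions; compound-treated growth is compared with vehicle-treated growth.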
Assay [4] in a line: NCI Yeast Anticancer Drug Screen. Data for the cln2 rad14 strain (AID 165).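 Also: 0% = growth equal to vehicle treated cultures.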 The following applies: S. cerevisiae cln2 rad14 strain, active compounds read high. In outline: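 Relative to vehicle controls, growth inhibition of compound-treated cln2 rad14 yeast was recorded.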
A short description of assay [5]: NCI Yeast Anticancer Drug Screen. Data for the bub3 strain (AID 167). The following applies: S. cerevisiae bub3 mutant strain, active compounds read high. In short, it runs like this: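 Yeast carrying a defined mutation is treated with each compound, and growth is compared with that of vehicle-exposed cells to give inhibition.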
Assay [6] in a line: NCI Yeast Anticancer Drug Screen. Data for the mlh1 rad18 strain (AID 175). The settings on record: S. cerevisiae mlh1 rad18 strain growth inhibition, active compounds read high. In short, it runs like this: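 Test agents were incubated with a yeast strain of defined genotype (DNA damage repair defect). Inhibition of growth was derived by comparison with vehicle-exposed cultures.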

Setting [7] is: at 5.0 µM (retest, dose inferred, filed as 0.5).
The mark [8] stands for this setting: at 50.0 µM (retest, dose inferred, filed as 5.0).

Take `O=C(Nc1c(Cl)cccc1Cl)OCc1ccc2c(c1)OCO2`: the growth inhibition was 46% in assay [1] (setting [7]); 54% in assay [1] (setting [8]); 35.8% in assay [1] (at 50.0 µM); 33% in assay [2] (setting [7]); 32% in assay [2] (setting [8]); 48.6% in assay [2] (at 50.0 µM). In addition, the growth inhibition in assay [3] (setting [7]) is 44%; in assay [3] (setting [8]), 53%; in assay [3] (at 50.0 µM), 50%; in assay [4] (setting [7]), 33%; in assay [4] (setting [8]) it was 43%; in assay [4] (at 50.0 µM) it was 14.3%. Moreover, the growth inhibition is 46% in assay [5] (setting [7]); 73% (active) in assay [5] (setting [8]); 43% in assay [5] (at 50.0 µM); 41% in assay [6] (setting [7]); 42% in assay [6] (setting [8]); 35.9% in assay [6] (at 50.0 µM).
`COc1ccc2ccc(=O)oc2c1CC=C(C)C`: the growth inhibition in assay [1] (setting [7]) was 88% (active); in assay [1] (setting [8]), 98% (active); in assay [1] (at 50.0 µM), 46.5%; in assay [2] (setting [7]), 13%; in assay [2] (setting [8]), 99% (active); in assay [2] (at 50.0 µM), 37.6%. Moreover, the growth inhibition in assay [3] (setting [7]) is 6%; in assay [3] (setting [8]) it was 99% (active); in assay [3] (at 50.0 µM), 72.5% (active); in assay [4] (setting [7]) it was 7%; in assay [4] (setting [8]), 98% (active); in assay [4] (at 50.0 µM) it was -9.6%. The growth inhibition was 14% in assay [5] (setting [7]); 98% (active) in assay [5] (setting [8]); 62% in assay [5] (at 50.0 µM); 13% in assay [6] (setting [7]); 98% (active) in assay [6] (setting [8]); 31.5% in assay [6] (at 50.0 µM).
As for `Clc1ccc2nc(CCSCCc3nc4ccc(Cl)cc4[nH]3)[nH]c2c1`, the growth inhibition is 5% in assay [1] (setting [7]); 97% (active) in assay [1] (setting [8]); 87.8% (active) in assay [1] (at 50.0 µM); 7% in assay [2] (setting [7]); 98% (active) in assay [2] (setting [8]); 98.7% (active) in assay [2] (at 50.0 µM). Also, the growth inhibition is 7% in assay [3] (setting [7]); 97% (active) in assay [3] (setting [8]); 82% (active) in assay [3] (at 50.0 µM); -15% in assay [4] (setting [7]); 99% (active) in assay [4] (setting [8]); 59.9% in assay [4] (at 50.0 µM). The growth inhibition in assay [5] (setting [7]) was -10%; in assay [5] (setting [8]), 98% (active); in assay [5] (at 50.0 µM), 94.8% (active); in assay [6] (setting [7]) it was 0%; in assay [6] (setting [8]), 98% (active); in assay [6] (at 50.0 µM) it was 97.9% (active).
Consider `O=C(O)c1cc(-c2ccc3c(c2)Nc2ccccc2S3)nc2ccc(F)cc12`, for which the growth inhibition in assay [1] (setting [7]) is 16%; in assay [1] (setting [8]) it was 98% (active); in assay [1] (at 50.0 µM) it was 99% (active); in assay [2] (setting [7]), -40%; in assay [2] (setting [8]), 98% (active); in assay [2] (at 50.0 µM), 99.1% (active). Also, the growth inhibition in assay [3] (setting [7]) was 12%; in assay [3] (setting [8]), 99% (active); in assay [3] (at 50.0 µM), 98.8% (active); in assay [4] (setting [7]) it was 22%; in assay [4] (setting [8]) it was 97% (active); in assay [4] (at 50.0 µM), 98.7% (active). For the same compound, the growth inhibition is 33% in assay [5] (setting [7]); 97% (active) in assay [5] (setting [8]); 98% (active) in assay [5] (at 50.0 µM); 18% in assay [6] (setting [7]); 96% (active) in assay [6] (setting [8]); 98.7% (active) in assay [6] (at 50.0 µM).
Turning to `Cn1c(=O)c2c(ncn2-c2ccncc2)n(C)c1=O`, the growth inhibition in assay [1] (setting [7]) is -5%; in assay [1] (setting [8]), 0%; in assay [1] (at 50.0 µM) it was 11.4%; in assay [2] (setting [7]), -4%; in assay [2] (setting [8]), -5%; in assay [2] (at 50.0 µM), -3.9%. For the same compound, the growth inhibition in assay [3] (setting [7]) was -3%; in assay [3] (setting [8]), -7%; in assay [3] (at 50.0 µM), 15.9%; in assay [4] (setting [7]) it was -3%; in assay [4] (setting [8]), 31%; in assay [4] (at 50.0 µM) it was 73.8% (active). The growth inhibition in assay [5] (setting [7]) is -9%; in assay [5] (setting [8]), -8%; in assay [5] (at 50.0 µM), -5.35%; in assay [6] (setting [7]), -5%; in assay [6] (setting [8]), -2%; in assay [6] (at 50.0 µM), 4.8%.
With `OCCc1cccc2ccc3ccccc3c12`, the growth inhibition in assay [1] (setting [7]) is 0%; in assay [1] (setting [8]), 62%; in assay [1] (at 50.0 µM), 85.9% (active); in assay [2] (setting [7]), -1%; in assay [2] (setting [8]), 55%; in assay [2] (at 50.0 µM), 92.8% (active). For the same compound, the growth inhibition in assay [3] (setting [7]) is -4%; in assay [3] (setting [8]), 59%; in assay [3] (at 50.0 µM), 94.2% (active); in assay [4] (setting [7]), -1%; in assay [4] (setting [8]), 59%; in assay [4] (at 50.0 µM), 88.2% (active). Moreover, the growth inhibition is 1% in assay [5] (setting [7]); 66% in assay [5] (setting [8]); 90.4% (active) in assay [5] (at 50.0 µM); 2% in assay [6] (setting [7]); 66% in assay [6] (setting [8]); 91.8% (active) in assay [6] (at 50.0 µM).
On to `N/C(=N\N=C\c1cc(I)cc(I)c1O)NO`, for which the growth inhibition in assay [1] (setting [7]) is 11%; in assay [1] (setting [8]), 98% (active); in assay [1] (at 50.0 µM) it was 95.5% (active); in assay [2] (setting [7]), 1%; in assay [2] (setting [8]) it was 96% (active); in assay [2] (at 50.0 µM), 95.3% (active). Moreover, the growth inhibition was 2% in assay [3] (setting [7]); 98% (active) in assay [3] (setting [8]); 97.6% (active) in assay [3] (at 50.0 µM); 38% in assay [4] (setting [7]); 89% (active) in assay [4] (setting [8]); 93.7% (active) in assay [4] (at 50.0 µM). Further, the growth inhibition in assay [5] (setting [7]) was -2%; in assay [5] (setting [8]), 99% (active); in assay [5] (at 50.0 µM), 96.7% (active); in assay [6] (setting [7]), 24%; in assay [6] (setting [8]), 99% (active); in assay [6] (at 50.0 µM), 97.9% (active).
`CCCC(C)c1ccc(O)cc1` (configuration not stated): the growth inhibition in assay [1] (setting [7]) is 6%; in assay [1] (setting [8]), 13%; in assay [1] (at 50.0 µM), 57.4%; in assay [2] (setting [7]) it was 1%; in assay [2] (setting [8]), 16%; in assay [2] (at 50.0 µM), 43.9%. Further, the growth inhibition in assay [3] (setting [7]) is 0%; in assay [3] (setting [8]), 16%; in assay [3] (at 50.0 µM) it was 51.7%; in assay [4] (setting [7]), 4%; in assay [4] (setting [8]), -3%; in assay [4] (at 50.0 µM) it was -26.3%. In addition, the growth inhibition in assay [5] (setting [7]) was -2%; in assay [5] (setting [8]), 17%; in assay [5] (at 50.0 µM), 24.6%; in assay [6] (setting [7]), 2%; in assay [6] (setting [8]), 39%; in assay [6] (at 50.0 µM), 91.7% (active).
Turning to `Nc1nc(Cl)cc(NCC2(CO)CC(CCCc3ccccc3)C2)n1` (configuration not stated), the growth inhibition is 25% in assay [1] (setting [7]); 26% in assay [1] (setting [8]); -8.3% in assay [1] (at 50.0 µM); 10% in assay [2] (setting [7]); 7% in assay [2] (setting [8]); -6.6% in assay [2] (at 50.0 µM). In addition, the growth inhibition in assay [3] (setting [7]) was 6%; in assay [3] (setting [8]) it was 12%; in assay [3] (at 50.0 µM), -26.5%; in assay [4] (setting [7]) it was 13%; in assay [4] (setting [8]), 12%; in assay [4] (at 50.0 µM), -1.55%. Moreover, the growth inhibition in assay [5] (setting [7]) is 15%; in assay [5] (setting [8]), 17%; in assay [5] (at 50.0 µM) it was -8.75%; in assay [6] (setting [7]) it was 23%; in assay [6] (setting [8]), 22%; in assay [6] (at 50.0 µM), -48.1%.
